This is an account of results in PubChem BioAssay.

A number with no mark means an inactive call.

The nature of this assay: S. cerevisiae growth modulation with rapamycin, primary screen, strain BY4716, OD600, 96 h (AID 1091). Also: test concentration not given here. The settings on record: higher = more signal, called active from +8 up or from −8 down.
`COC(=O)C(CC#Cc1ccc2c(c1)[C@]1(C(=O)N2)[C@H](c2ccccc2OCCO)N2[C@H](c3ccccc3)[C@H](c3ccccc3)OC(=O)[C@H]2[C@@H]1C(=O)N1CCN(c2ncccn2)CC1)C(=O)OC`: the z-score is 6.83.
To `COC(=O)[C@@]1(Cc2ccc(F)cc2)[C@H]2c3cc(C(=O)N(C)C)n(Cc4ccc(C(F)(F)F)nc4)c3C[C@H]2CN1C(=O)c1ccccc1` belongs 4.36; to `COCCCNC(=O)[C@]1(Cc2ccccc2CN=[N+]=[N-])N=C(c2ccc(OCCCO)cc2)O[C@@H]1c1ccccc1N=[N+]=[N-]`, 4.98; to `[N-]=[N+]=Nc1ccccc1C[C@]1(C(N)=O)COC(c2ccc(OCCCO)cc2)=N1`, 0.0643.
To `COc1cc(Cc2cc3c(c(-c4ccccc4)n2)[Si](C(C)C)(C(C)C)OC3)cc(OC)c1OC` belongs -0.573; to `COC(=O)C[C@H]1O[C@]2(C(=O)N(C)c3ccccc32)[C@@H](C)[C@@H]1[Si](C)(C)c1ccccc1`, -2.45.
To `C=CC[C@H](O)c1ccc(O)c(F)c1` belongs -1.56.
As for `COc1ccc(CCNC(=O)[C@@H]2c3ccccc3C(=O)N(C(C)C)[C@H]2c2ccc(CO)cc2)cc1`, the z-score is -0.0884.
Next, `COC(=O)[C@@]1(Cc2ccc(F)cc2)[C@H]2c3cc(C(=O)N(C)C)n(CCF)c3C[C@H]2CN1C(=O)c1ccccc1`: -0.318; `Cc1ccc(N2C(=O)c3ccccc3[C@@H](C(=O)NCCN3CCOCC3)[C@@H]2c2ccc(CO)cc2)nc1`: -1.59.
